The first assay relates to PPARg DBDmut IVT, anti-PPARg (DBD mutation: PPARg1 K132A/R137A, NR concentration 270 nM). Briefly: PBM binding z-score (relative to random genomic background probes); higher = stronger binding; sequences stand for … in GC…GCGATTGACAGCGTAGAATGAAGG
The method in brief:
(§1)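 Probes were double-stranded and carried 34-nt variable regions with direct-repeat seeds, single-nucleotide variants, half-site ablations and random human genomic background sequences, printed on custom Agilent 4×180K protein-binding microarrays. Arrays were incubated 1 h with ligand-free nuclear receptor dimers in PBS pH 7.4, 2% milk, 0.02% Triton X-100, 1 mM DTT, 0.2 mg/mL BSA and 0.4 mg/ml salmon testes DNA. Antibodies against each partner (one per run) detected binding, and scanned fluorescence was regression-normalized. Binding z-scores use the random background probes as reference.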
With CCTTACGGGTCACTGACAGGTTACAGCATTTGGA, the PBM binding z-score is -0.264.
Still for that read-out and setting: to CCAGACAGGTGAAAAGTAACTCAGTCTGGTACGC belongs -0.539; to ATCTCTAGGTAACCAAGATCAGTGAATGCCGAAC, 1.13.
The sequence CCTACTGAGCCAAAGGTCATTGATTCCAATGCTC displayed a PBM binding z-score of 0.224.
The same measure, in the same setting: to GCGACTGGGGCATCAGAAGGTTACCATAACTTAA belongs -0.175.
Same read-out and setting: with ATCTATAGGTAACCAAGTTCAGTGAATGCCGAAC the figure was 1.09; with CCAGACAGGTGAGAAGGCAACTCAGCCTCGATTA, -0.637; with CCAGTCAGGTGAGAAGGTAACTCAGCCTCGATTA, -1.63.
Sequence TCGACTAGGTTAGTCGGGGCATTCAGCCAACATA had a PBM binding z-score of -0.496.
Still for that read-out and setting: with CGTCCAAGTTCAACTAAGGTAACGTAAAGCACGC the figure was 0.451; with AATACAGGGGCACTAGGCCAGAGTAGGTACGAAT, 0.38.
CCTGCTAGGTCATGGACAGCTAATCTACAGTATG yielded a PBM binding z-score of 0.0292.
For the sequence GCTAGTTGGGCAGTAAAAGGTCACACACCGGTCG, the PBM binding z-score is -0.41.
Same read-out and setting: with TCAGACGGGTGAAGGTAACTCAGGTACGCAGTCG the figure was -0.479; with ATCTCTAGGTACGACTCAGTTCAGTGAAGAACGC, 1.02.
On the same count and under the same terms, to GCGACTGGGGCATAGCAGGTTACCATAAGGTTGG belongs -0.706.
The same measure, in the same setting: to CGTCAAAGTTCAACTAAGGTAACGTAAAGCACGC belongs 0.815; to TCAGACAGGTGAACGTAACTCAGGTACGCAGTCG, -0.331.

A further assay relates to PPARg homodimer (NR concentration 180 nM). Described as above. The method in brief:
as §1
Consider GATACAGGGTCAGCTAGAGGCCTGAGTATGGAAA, for which the PBM binding z-score came out at 1.14.
As for CTCGAAAGGTCGTGCTCAGGTGAGCATACCAAAC, the PBM binding z-score is 3.06.
For the sequence CGTCCAAGGTCAAAGGTCAGTGAGGAGATGACGG, the PBM binding z-score amounted to 6.24.
The same measure, in the same setting: with GATGCTAGGTCAACTGATGGTCAGCTAAAGCTCG the figure was 1.48; with AGATTGAGGTTATTAAGATCAGGGAATTGCGGTC, 1.25.
CGTCCAAGGCCAATGCTAGGTCAGTGAAAGCATT yielded a PBM binding z-score of 0.131.
On the same count and under the same terms, to GAAACAGGGTCAAGGCCAGAGTACGCGTATTGAT belongs 2.18; to CCGCCTAGGTCAGGGCCAGTATAGGAGGAACGTT, 0.393; to CCGAGTAGGTTAGGGGGCATTCAGGCAACGGTGA, 2.25.
ACTCGGAGGACAACGGTCAGAGCTACGCCAGTGA showed a PBM binding z-score of -0.201.
Same read-out and setting: with CGTCAAAGTTCAACTAAGGTAACGTACAGCACGC the figure was 3.88; with GCGACTGGGGCATCAGCAGGTTACAATAACTTAA, 0.365.
On the same count and under the same terms, with TCTCGGAAGACACGAAAGGTCAGAGCTCGACATC the figure was 3.09; with TCGAGAAGGTTAGTCGGGGCATTCAGCCAACATA, 0.545.
Still for that read-out and setting: with AGAATGAGGTTATACGTAGATCAGGGAGGAAAGT the figure was 0.811; with ATATGTAGGTTATCGGGCCATTCAGTTTGCGCAT, 1.89.
In turn, TATACAGGGTAAAAGGCCAGAGTACGAATGTCGA came in with a PBM binding z-score of 1.27.
For the sequence CCTGCTAGGTAAATGGTCAGCTAAAGCAGCTCGC, the PBM binding z-score was 0.311.
Still for that read-out and setting: with TCTAATTGGTCAAAGGTCACACACTCGAAATGCG the figure was 12.2; with TCATATAGGTTAATGCTAGGTGAAAGTCCGATCT, 1.47; with TAGCCTAGGTCAGATCGGCCCAGTATACGCTATA, -0.0384.
The sequence CAAACTAGGTAACAGAGGTCAAAGTCCGTGCGTA came in with a PBM binding z-score of 4.37.
Turning to CCTTACGGGTCACTGACAGGTTACAGCATTTGGA, the PBM binding z-score was 2.85.
Turning to CCAGACAGGTGAAAAGTAACTCAGTCTGGTACGC, the PBM binding z-score came to 0.332.
Still for that read-out and setting: to ATCTCTAGGTAACCAAGATCAGTGAATGCCGAAC belongs 0.619.
On the same count and under the same terms, to CCTACTGAGCCAAAGGTCATTGATTCCAATGCTC belongs 5.35; to GCGACTGGGGCATCAGAAGGTTACCATAACTTAA, 0.756.
ATCTATAGGTAACCAAGTTCAGTGAATGCCGAAC gave a PBM binding z-score of 0.665.
The same measure, in the same setting: to CCAGACAGGTGAGAAGGCAACTCAGCCTCGATTA belongs 0.166; to CCAGTCAGGTGAGAAGGTAACTCAGCCTCGATTA, 0.612; to TCGACTAGGTTAGTCGGGGCATTCAGCCAACATA, -0.609.
CGTCCAAGTTCAACTAAGGTAACGTAAAGCACGC: the PBM binding z-score amounted to 1.83.
For AATACAGGGGCACTAGGCCAGAGTAGGTACGAAT, the PBM binding z-score is 0.784.
Still for that read-out and setting: to CCTGCTAGGTCATGGACAGCTAATCTACAGTATG belongs 0.812; to GCTAGTTGGGCAGTAAAAGGTCACACACCGGTCG, 4.82; to TCAGACGGGTGAAGGTAACTCAGGTACGCAGTCG, 0.581.
Still for that read-out and setting: with ATCTCTAGGTACGACTCAGTTCAGTGAAGAACGC the figure was 0.793.
Same read-out and setting: to GCGACTGGGGCATAGCAGGTTACCATAAGGTTGG belongs -0.174.
CGTCAAAGTTCAACTAAGGTAACGTAAAGCACGC had a PBM binding z-score of 2.8.
For the sequence TCAGACAGGTGAACGTAACTCAGGTACGCAGTCG, the PBM binding z-score was found to be 0.406.

In another assay the test system is PXR:RXRa (NR concentration 270 nM, RXRa partner concentration 90 nM). Described as above. Summed up: as §1
In turn, GATACAGGGTCAGCTAGAGGCCTGAGTATGGAAA came in with a PBM binding z-score of 1.73.
As for CTCGAAAGGTCGTGCTCAGGTGAGCATACCAAAC, the PBM binding z-score is 3.43.
In turn, CGTCCAAGGTCAAAGGTCAGTGAGGAGATGACGG returned a PBM binding z-score of 7.08.
Same read-out and setting: to GATGCTAGGTCAACTGATGGTCAGCTAAAGCTCG belongs 1.45; to AGATTGAGGTTATTAAGATCAGGGAATTGCGGTC, 1.32; to CGTCCAAGGCCAATGCTAGGTCAGTGAAAGCATT, 0.224.
Still for that read-out and setting: to GAAACAGGGTCAAGGCCAGAGTACGCGTATTGAT belongs 4.41; to CCGCCTAGGTCAGGGCCAGTATAGGAGGAACGTT, 0.629.
Consider CCGAGTAGGTTAGGGGGCATTCAGGCAACGGTGA, for which the PBM binding z-score was found to be 2.19.
Same read-out and setting: to ACTCGGAGGACAACGGTCAGAGCTACGCCAGTGA belongs -0.539; to CGTCAAAGTTCAACTAAGGTAACGTACAGCACGC, 5.9.
The same measure, in the same setting: to GCGACTGGGGCATCAGCAGGTTACAATAACTTAA belongs 0.0826.
Still for that read-out and setting: to TCTCGGAAGACACGAAAGGTCAGAGCTCGACATC belongs 3.58; to TCGAGAAGGTTAGTCGGGGCATTCAGCCAACATA, 0.807; to AGAATGAGGTTATACGTAGATCAGGGAGGAAAGT, 1.18.
Regarding ATATGTAGGTTATCGGGCCATTCAGTTTGCGCAT, the PBM binding z-score is 0.605.
On the same count and under the same terms, to TATACAGGGTAAAAGGCCAGAGTACGAATGTCGA belongs 0.286; to CCTGCTAGGTAAATGGTCAGCTAAAGCAGCTCGC, -0.268.
Same read-out and setting: with TCTAATTGGTCAAAGGTCACACACTCGAAATGCG the figure was 6.35; with TCATATAGGTTAATGCTAGGTGAAAGTCCGATCT, 1.13.
Same read-out and setting: with TAGCCTAGGTCAGATCGGCCCAGTATACGCTATA the figure was 0.228; with CAAACTAGGTAACAGAGGTCAAAGTCCGTGCGTA, 6.
CCTTACGGGTCACTGACAGGTTACAGCATTTGGA displayed a PBM binding z-score of 3.59.
Sequence CCAGACAGGTGAAAAGTAACTCAGTCTGGTACGC came in with a PBM binding z-score of -0.0943.
In turn, ATCTCTAGGTAACCAAGATCAGTGAATGCCGAAC yielded a PBM binding z-score of 0.0058.
The same measure, in the same setting: with CCTACTGAGCCAAAGGTCATTGATTCCAATGCTC the figure was 5.49.
GCGACTGGGGCATCAGAAGGTTACCATAACTTAA: the PBM binding z-score stood at 0.582.
The same measure, in the same setting: to ATCTATAGGTAACCAAGTTCAGTGAATGCCGAAC belongs 2.46; to CCAGACAGGTGAGAAGGCAACTCAGCCTCGATTA, -0.0948; to CCAGTCAGGTGAGAAGGTAACTCAGCCTCGATTA, -0.228.
On to TCGACTAGGTTAGTCGGGGCATTCAGCCAACATA, for which the PBM binding z-score worked out at 0.117.
On the same count and under the same terms, to CGTCCAAGTTCAACTAAGGTAACGTAAAGCACGC belongs 4.44; to AATACAGGGGCACTAGGCCAGAGTAGGTACGAAT, -0.286; to CCTGCTAGGTCATGGACAGCTAATCTACAGTATG, 1.4.
On the same count and under the same terms, with GCTAGTTGGGCAGTAAAAGGTCACACACCGGTCG the figure was 5.1; with TCAGACGGGTGAAGGTAACTCAGGTACGCAGTCG, 0.181; with ATCTCTAGGTACGACTCAGTTCAGTGAAGAACGC, 1.4.
Still for that read-out and setting: with GCGACTGGGGCATAGCAGGTTACCATAAGGTTGG the figure was 0.0194; with CGTCAAAGTTCAACTAAGGTAACGTAAAGCACGC, 5.69; with TCAGACAGGTGAACGTAACTCAGGTACGCAGTCG, 0.573.

These data come from the supplement of paper PMC6555819.
